The nature of assay [1]: Cell Viability - BJ (AID 421; calls by dose curve;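 further: potency means the concentration at half of the fitted maximal effect; cells exposed to compound for 40 hours at 37 °C before readout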). As to conditions: BJ fibroblast viability, qHTS. A digest of the protocol:
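Quantitative HTS: ATP depletion in BJ cells after 40 hr compound exposure in complete culture medium, detected with CellTiter-Glo; AC50 from standard Hill fits.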

Assay [2] is described as follows: MultiTox-Fluor Cytotoxicity Assay - LYMP1-002 - Live Cells (AID 955).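 Further: cells exposed to compound for 16 hours; on the % scale 0 is the no-effect control and ±100 the full control effect.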 As to conditions: LYMP1-002 lymphoblastoid live-cell protease fluorescence viability; series mostly up to 46.1 µM. In short, it runs like this: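 Cells were seeded at 2500 per well and incubated 5 hr. Compounds were then added for 16 hr at 37 C, followed by MultiTox-Fluor reagent for 60 min at room temperature and fluorescence reading of viable-cell protease signal.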

A short description of assay [3]: Cell Viability - LYMP2-019 (AID 973).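 Further: 0% = DMSO alone and full effect = 92 µM tetraoctylammonium bromide; nearly all actives have a fitted effect of over 55% in size.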 The note with it: LYMP2-019 lymphoblastoid cell line viability; series mostly up to 92.2 µM. In short, it runs like this:
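Cytotoxicity is scored as a concentration-dependent drop in cellular ATP after cells (2500/well) receive compound for 24 hr at 37 C. Tetraoctylammonium bromide serves as positive control.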

Assay [4] can be described thus: Cell Viability - LYMP2-023 (AID 975).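 Further: cellular ATP measured by luciferase luminescence as viability proxy; plate controls were DMSO only for no effect and 92 µM tetraoctylammonium bromide control for full effect; nearly all actives have a fitted effect of over 55% in size.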 The note with it: LYMP2-023 lymphoblastoid cell viability; series mostly up to 92.2 µM. A digest of the protocol: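 Steps: seed 2500 human lymphoblastoid cells per well, incubate 5 hr at 37 C, add compound for 24 hr at 37 C, add CellTiter-Glo, hold 30 min at room temperature, read luminescence. AC50 derived by Hill modelling.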

Assay [5] can be described thus: Cell Viability - LYMP2-025 (AID 976).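 Further: plate controls were DMSO only for no effect and tetraoctylammonium bromide control for full effect.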 As to conditions: LYMP2-025 lymphoblastoid cell viability; series mostly up to 92.2 µM. In short, it runs like this:
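Acute cytotoxicity is scored as a concentration-dependent fall in intracellular ATP, measured by luciferase luminescence, in human lymphoblastoid LYMP2-025 cells exposed to compound for 24 hours at 37 C. AC50 values come from standard Hill fits.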

Assay [6] in a line: Cell Viability - LYMP2-007 (AID 979).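 Further: cells exposed to compound for 24 h before reading; 0% = DMSO only and the negative end = 92 µM tetraoctylammonium bromide; nearly all actives have a fitted effect of over 60% in size.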 As to conditions: LYMP2-007 lymphoblastoid cell viability; series mostly up to 92.2 µM. A digest of the protocol: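 Cells are seeded at 2500 per well and rested 5 hr. Compounds are then added over a concentration series for 24 hr at 37 C. CellTiter-Glo is added for 30 min at room temperature before luminescence reading.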
The nature of assay [7]: Cell Viability - LYMP2-022 (AID 987).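 Further: 0% = DMSO alone and full effect = tetraoctylammonium bromide at 92 µM; nearly all actives have a fitted effect of over 55% in size.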 The note with it: LYMP2-022 lymphoblastoid cell viability; series mostly up to 92.2 µM. A digest of the protocol: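 Cells were seeded at 2500 per well, rested 5 hr at 37 C, and treated with titrated compounds for 24 hr at 37 C. Cellular ATP was then quantified by luciferase luminescence, and AC50 values were derived from Hill-modelled concentration-response curves.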

The target of assay [8] is Bile acid receptor (Homo sapiens) (UniProt Q96RI1). Nature of the assay: qHTS assay for small molecule antagonists of farnesoid X receptor signaling (AID 588526; calls by dose curve; further: potency means the concentration at half of the fitted maximal effect). The note with it: HEK293T FXR-UAS-bla, beta-lactamase ratio, antagonist mode; series mostly up to 76.7 µM. A digest of the protocol:
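Beta-lactamase reporter antagonist mode: HEK293T FXR-UAS-bla cells, titrated compound, CDCA stimulation, 16 h 37 C, CCF4 dye 2 h RT. Data normalized to CDCA 50 uM and DMSO; Hill-fit IC50.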
On the technique in general: qHTS replaces the single test concentration by a dilution series.

Assay [9] deals with Glucocorticoid receptor (Homo sapiens) (UniProt P04150). Kind of assay: qHTS assay for small molecule antagonists of glucocorticoid receptor signaling (AID 588533; active means well fitted inhibition curve with a large enough effect in the signal ratio, with a control signal flat, not every such curve was filed as active; the % refers to the signal ratio;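 further: cells stimulated with 2 nM dexamethasone as agonist; on the % scale 0 is the no-effect control and ±100 the full control effect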). The note with it: HeLa MMTV-bla, GRE beta-lactamase ratio, antagonist mode, 18 h; series mostly up to 76.8 µM. In short, it runs like this:
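Antagonist-mode qHTS: compound titrations added to GRE-bla HeLa cells, then dexamethasone 2 nM final; 18 h, 37 C. CCF4 FRET fluorescence normalized to dexamethasone and DMSO; IC50 from Hill fit.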

Assay [10] concerns the target Thyroid hormone receptor beta (Homo sapiens) (UniProt P10828). Kind of assay: qHTS assay for small molecule antagonists of thyroid hormone receptor beta signaling (AID 588547; active means well fitted inhibition curve with a large enough effect in the signal ratio, with a control signal flat, not every such curve was filed as active; the % refers to the signal ratio;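 further: cells stimulated with 0.4 nM T3 agonist during compound exposure; on the % scale 0 is the no-effect control and ±100 the full control effect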). The note with it: TR-UAS-bla HEK293, beta-lactamase ratio, antagonist mode, 18 h. In short, it runs like this:
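Inhibition of T3-driven (0.4nM final) beta-lactamase reporter activity was measured over 0.59 nM to 92 uM compound after 18 h at 37 C. The cells were GripTite HEK293 TR-UAS-bla in charcoal/dextran-stripped serum, with CCF4 ratio read-out and IC50 from Hill fits.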

For assay [11], the target named is Voltage-gated inwardly rectifying potassium channel KCNH2 (Homo sapiens) (UniProt Q12809). Kind of assay: qHTS Assay for Small Molecule Inhibitors of the Human hERG Channel Activity (AID 588834).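 Further: top concentration of the series differs between compounds; on the % scale 0 is the no-effect control and ±100 the full control effect; lower thallium flux fluorescence means stronger hERG block; nearly all actives have a fitted effect of over 50% in size.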 The note with it: U2OS BacMam hERG, FluxOR thallium flux fluorescence; series mostly up to 92.2 µM. In short, it runs like this: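 In hERG-transduced U2OS cells, dye-loaded for 1 hr at room temperature in dark, test compounds incubated 10 min at 37 °C before thallium stimulation. AC50 values derived by Hill modelling of concentration-response.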

A short description of assay [12]: Cell Viability - SK-N-SH (AID 435; calls by dose curve;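 further: potency means the concentration at half of the fitted maximal effect; compound exposure lasted 40 h at 37 °C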). As to conditions: SK-N-SH neuroblastoma cell viability qHTS. A digest of the protocol: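 SK-N-SH human neuroblastoma cells (1500/well) were exposed to compounds in complete medium for 40 h at 37 °C, and intracellular ATP was then measured by CellTiter-Glo luminescence. AC50 was taken from Hill fits, normalized to DMSO and 100 uM tamoxifen.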

Assay [13] can be described thus: MultiTox-Fluor Cytotoxicity Assay - LYMP1-001 - Live Cells (AID 947).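 Further: 0% = DMSO only and full inhibition = tetraoctylammonium bromide control.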 As to conditions: LYMP1-001 lymphoblastoid cells, live-cell protease fluorescence viability; series mostly up to 92.2 µM.
The nature of assay [14]: Cell Viability - LYMP2-018 (AID 985).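 Further: compound exposure lasted 24 hr at 37 °C; plate controls were DMSO only for no effect and tetraoctylammonium bromide at 92 µM for full effect; nearly all actives have a fitted effect of over 50% in size.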 As to conditions: LYMP2-018 lymphoblastoid cells, viability (qHTS); series mostly up to 92.2 µM. A digest of the protocol:
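Seed 2500 lymphoblastoid cells per well, incubate 5 hr at 37 C, add compound and incubate 24 hr at 37 C, add CellTiter-Glo, wait 30 min at room temperature, then read luminescence.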

The target in assay [15] is Glucocorticoid receptor (Homo sapiens) (UniProt P04150). Nature of the assay: qHTS assay for small molecule agonists of glucocorticoid receptor signaling (AID 588532; active means well fitted curve in the direction sought with a large enough effect in the signal ratio, with a control signal flat; the % refers to the signal ratio;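 further: 100% = dexamethasone at 0.1 µM and 0% = DMSO only wells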). As to conditions: HeLa MMTV-bla, beta-lactamase ratio, agonist, 18 h; stronger effect = higher value; percent of dexamethasone control, DMSO zero. A digest of the protocol: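 Quantitative HTS using CellSensor MMTV-bla HeLa cells in charcoal/dextran-treated serum; compounds tested up to 92 uM. After 18 h at 37 C, CCF4 dye reported reporter induction.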

The nature of assay [16]: qHTS assay for small molecule antagonists of peroxisome proliferator-activated receptor delta signaling (AID 588535).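 Further: cells co-treated with a PPAR-delta agonist as stimulator during compound exposure.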 The note with it: HEK293T PPARd-UAS-bla, beta-lactamase FRET ratio, 18 h; 460 nm channel. A digest of the protocol: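 Titrations were run on PPAR-delta-UAS-bla HEK293T cells in charcoal/dextran-stripped serum, incubated 18 h at 37 C. CCF4 fluorescence (460/530 nm) after 2 h RT; Hill equation yields IC50 and maximal response.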

Assay [17] addresses Peroxisome proliferator-activated receptor gamma (Homo sapiens) (UniProt P37231). Kind of assay: qHTS assay for small molecule antagonists of peroxisome proliferator-activated receptor gamma signaling (AID 588537; active means well fitted inhibition curve with a large enough effect in the signal ratio, with a control signal flat, not every such curve was filed as active; the % refers to the signal ratio;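 further: reporter cells co-stimulated with 50 nM rosiglitazone agonist during compound treatment; % of control where 0% means no effect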). As to conditions: HEK293 PPARg-UAS-bla, beta-lactamase ratio, antagonist mode; series mostly up to 76.8 µM. A digest of the protocol:
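Antagonist-mode β-lactamase reporter screen run as a titration series. HEK293 PPARγ-UAS-bla cells are stimulated with rosiglitazone (50 nM final) for 16 h, then CCF4 is read at 460/530 nm. Data are scaled between DMSO and rosiglitazone and fitted to the Hill equation.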

The nature of assay [18]: Cell Viability - LYMP2-001 (AID 921).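 Further: 0% = DMSO only and full inhibition = tetraoctylammonium bromide control wells; nearly all actives have a fitted effect of over 70% in size.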 The note with it: LYMP2-001 lymphoblastoid cell viability; series mostly up to 92.2 µM. A digest of the protocol: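 Human lymphoblastoid cells (Coriell), 2500 per well, were preincubated 5 hr at 37 C, then exposed to compounds in complete medium for 24 hr at 37 C. Cellular ATP was read by CellTiter-Glo luminescence; AC50 from Hill fits of concentration-response data.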

A short description of assay [19]: Cell Viability - LYMP1-003 - Assay at 40 hr (AID 964). Further: on the % scale 0 is the no-effect control and ±100 the full control effect; nearly all actives have a fitted effect of over 60% in size. The note with it: LYMP1-003 lymphoblastoid viability; series mostly up to 92.2 µM. A digest of the protocol: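 Luminescent ATP signal (CellTiter-Glo) served as the viability read-out after 40 hr compound treatment of human lymphoblastoid LYMP1-003 cells at 37 C. Decreases in ATP were fitted with the Hill equation to give AC50.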

Molecules are shown by their SMILES. “And” between values parts separate entries of the source, which are not always exact repeats. Equal values may be shown once. Inconclusive results are not listed. The source made the active and inactive calls. Unless noted, the call rests on the fitted dose curve; in most records, active means well fitted curve in the direction sought with a large enough effect; inconclusive means small, poorly fitted or top-dose-only effect, or another doubt; inactive means no such curve, though single readings can be large; an effect the other way counts as inactive or inconclusive. Where only a bound is given, the exact number is not on record here.

Thyroid hormone receptor beta (Homo sapiens), sequence (P10828 whole entry, looked up): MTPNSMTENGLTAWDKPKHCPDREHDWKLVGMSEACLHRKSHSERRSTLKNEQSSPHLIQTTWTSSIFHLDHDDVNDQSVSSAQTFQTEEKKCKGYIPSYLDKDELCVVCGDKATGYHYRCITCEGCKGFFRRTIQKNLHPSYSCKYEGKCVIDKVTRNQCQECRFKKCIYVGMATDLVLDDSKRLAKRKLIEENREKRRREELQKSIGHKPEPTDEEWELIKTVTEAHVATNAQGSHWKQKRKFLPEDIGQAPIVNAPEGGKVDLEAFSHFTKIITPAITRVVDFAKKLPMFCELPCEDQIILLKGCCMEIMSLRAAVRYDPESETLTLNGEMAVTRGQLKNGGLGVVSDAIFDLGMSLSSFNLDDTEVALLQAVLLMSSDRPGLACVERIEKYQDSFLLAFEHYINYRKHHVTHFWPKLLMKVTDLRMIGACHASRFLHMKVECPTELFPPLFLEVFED
Voltage-gated inwardly rectifying potassium channel KCNH2 (Homo sapiens), sequence (Q12809 whole entry, looked up): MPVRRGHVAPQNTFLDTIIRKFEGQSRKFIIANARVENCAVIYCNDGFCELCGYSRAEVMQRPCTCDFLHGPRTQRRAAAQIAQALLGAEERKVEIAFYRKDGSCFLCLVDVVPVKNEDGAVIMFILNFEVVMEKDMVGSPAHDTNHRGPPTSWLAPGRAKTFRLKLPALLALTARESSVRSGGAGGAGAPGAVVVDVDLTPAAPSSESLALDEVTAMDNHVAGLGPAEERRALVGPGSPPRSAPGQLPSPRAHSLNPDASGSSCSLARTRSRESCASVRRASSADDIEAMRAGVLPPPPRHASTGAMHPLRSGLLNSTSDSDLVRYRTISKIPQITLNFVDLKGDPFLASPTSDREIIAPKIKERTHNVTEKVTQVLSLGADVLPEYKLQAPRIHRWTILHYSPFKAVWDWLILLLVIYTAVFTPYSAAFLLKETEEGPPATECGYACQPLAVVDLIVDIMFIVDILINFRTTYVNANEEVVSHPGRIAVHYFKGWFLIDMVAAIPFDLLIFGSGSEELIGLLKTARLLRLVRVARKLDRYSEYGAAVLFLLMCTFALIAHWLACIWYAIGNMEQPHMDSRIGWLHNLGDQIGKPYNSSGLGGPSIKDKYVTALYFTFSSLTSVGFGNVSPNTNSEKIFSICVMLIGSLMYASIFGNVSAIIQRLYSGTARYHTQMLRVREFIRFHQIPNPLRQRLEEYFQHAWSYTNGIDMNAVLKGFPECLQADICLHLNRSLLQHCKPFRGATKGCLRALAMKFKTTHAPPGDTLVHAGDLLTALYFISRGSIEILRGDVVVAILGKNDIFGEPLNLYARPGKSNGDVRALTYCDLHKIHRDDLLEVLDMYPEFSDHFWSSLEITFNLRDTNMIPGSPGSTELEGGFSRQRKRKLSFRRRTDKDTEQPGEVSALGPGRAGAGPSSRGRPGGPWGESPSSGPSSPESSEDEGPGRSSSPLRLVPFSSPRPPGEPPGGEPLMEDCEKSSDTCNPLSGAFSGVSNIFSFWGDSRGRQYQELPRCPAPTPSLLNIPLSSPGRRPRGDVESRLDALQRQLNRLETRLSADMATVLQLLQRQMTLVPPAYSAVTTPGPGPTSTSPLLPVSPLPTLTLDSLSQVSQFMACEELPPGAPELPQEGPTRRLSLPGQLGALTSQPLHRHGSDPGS
Bile acid receptor (Homo sapiens), sequence (Q96RI1 whole entry, looked up): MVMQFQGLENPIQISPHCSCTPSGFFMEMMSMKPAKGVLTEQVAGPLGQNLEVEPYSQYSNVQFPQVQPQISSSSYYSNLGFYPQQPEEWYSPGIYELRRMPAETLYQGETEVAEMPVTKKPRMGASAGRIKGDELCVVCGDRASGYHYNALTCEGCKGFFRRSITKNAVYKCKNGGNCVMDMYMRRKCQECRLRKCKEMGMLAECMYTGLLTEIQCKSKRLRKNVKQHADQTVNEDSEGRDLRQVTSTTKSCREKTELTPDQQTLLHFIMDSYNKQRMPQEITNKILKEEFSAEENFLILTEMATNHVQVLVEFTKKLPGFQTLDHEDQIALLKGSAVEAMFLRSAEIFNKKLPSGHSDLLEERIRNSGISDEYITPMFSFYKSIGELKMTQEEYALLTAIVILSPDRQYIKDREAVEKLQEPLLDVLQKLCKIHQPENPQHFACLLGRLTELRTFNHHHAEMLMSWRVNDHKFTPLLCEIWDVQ
Peroxisome proliferator-activated receptor gamma (Homo sapiens), sequence (P37231 whole entry, looked up): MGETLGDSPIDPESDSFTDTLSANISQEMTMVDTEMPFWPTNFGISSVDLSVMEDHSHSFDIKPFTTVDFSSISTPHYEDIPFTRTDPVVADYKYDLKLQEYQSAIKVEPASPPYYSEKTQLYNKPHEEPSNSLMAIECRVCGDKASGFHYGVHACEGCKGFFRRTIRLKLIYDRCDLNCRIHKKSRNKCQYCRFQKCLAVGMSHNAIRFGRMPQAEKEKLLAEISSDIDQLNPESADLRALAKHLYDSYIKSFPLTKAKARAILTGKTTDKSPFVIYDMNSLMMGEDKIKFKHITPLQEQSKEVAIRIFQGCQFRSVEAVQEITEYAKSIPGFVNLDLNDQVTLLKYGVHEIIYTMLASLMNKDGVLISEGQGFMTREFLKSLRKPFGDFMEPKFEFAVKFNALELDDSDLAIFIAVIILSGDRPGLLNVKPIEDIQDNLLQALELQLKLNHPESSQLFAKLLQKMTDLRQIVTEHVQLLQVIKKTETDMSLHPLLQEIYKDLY
Glucocorticoid receptor (Homo sapiens), sequence (P04150 whole entry, looked up): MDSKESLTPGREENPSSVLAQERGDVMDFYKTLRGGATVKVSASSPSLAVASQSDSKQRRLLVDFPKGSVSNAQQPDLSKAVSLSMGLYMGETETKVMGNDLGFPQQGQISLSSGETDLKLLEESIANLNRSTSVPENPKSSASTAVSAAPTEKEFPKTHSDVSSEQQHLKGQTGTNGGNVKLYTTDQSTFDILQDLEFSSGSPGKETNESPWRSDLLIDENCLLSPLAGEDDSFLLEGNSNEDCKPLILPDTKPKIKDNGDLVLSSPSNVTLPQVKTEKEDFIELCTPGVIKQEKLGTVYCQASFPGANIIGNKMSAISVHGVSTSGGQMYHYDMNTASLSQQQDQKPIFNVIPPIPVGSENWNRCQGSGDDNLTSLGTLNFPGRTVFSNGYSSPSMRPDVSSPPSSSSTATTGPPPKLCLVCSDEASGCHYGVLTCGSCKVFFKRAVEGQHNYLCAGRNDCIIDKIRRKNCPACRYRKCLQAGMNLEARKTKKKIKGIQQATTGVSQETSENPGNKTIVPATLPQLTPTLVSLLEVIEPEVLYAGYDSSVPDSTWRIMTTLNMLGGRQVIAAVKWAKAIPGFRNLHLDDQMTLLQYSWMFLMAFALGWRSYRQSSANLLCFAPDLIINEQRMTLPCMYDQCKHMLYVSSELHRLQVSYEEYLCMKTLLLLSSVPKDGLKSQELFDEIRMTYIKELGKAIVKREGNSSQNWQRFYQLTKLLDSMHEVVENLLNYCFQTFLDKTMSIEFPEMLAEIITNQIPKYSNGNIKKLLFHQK

In the case of `C[Si](C)(C)Cl`, the Potency in assay [1] is > 92 µM (inactive). In [2], the call was inactive. The Potency entry in assay [3], in assay [4], in assay [5], in [6], in assay [7] and in assay [8] was “inactive” throughout. For the same molecule, the Potency entry in assay [9] and in assay [11] was “inactive” in each case. The activity change % (negative = inhibition) in assay [10] is -7.14% (inactive).

As to `Cc1ccc2ccc3cccc4ccc1c2c34`, the Potency in assay [1] was > 92 µM (inactive); in [12], > 92 µM (inactive); in assay [8], 44.7 µM (active). Besides, the Potency result in assay [13], in assay [4], in assay [14], in assay [7], in [9] and in [17] was “inactive” in each case. Moreover, in assay [15], the activation is -3.78% (inactive). Moreover, the max response in assay [16] came out at 18.4%.

As for `CCCCCCCCC1CO1` (configuration not stated), the Potency in [1] is > 92 µM (inactive). Also, the Potency entry in [18], in assay [3], in assay [4], in [6], in [14] and in [7] was “inactive” throughout. In addition, the Potency entry in [8], in assay [9], in [17] and in [11] was “inactive” in each case. The call in assay [2] was inactive. In [15], the activation is -2.27% (inactive). Moreover, the max response in assay [16] is -10.9%. Besides, the activity change % (negative = inhibition) in assay [10] is 2.22% (inactive).

On to `c1cc2c3c(c1)ccc1cccc(c13)C2`, for which the Potency in assay [1] and in assay [12] was > 92 µM (inactive) in each case. Further, the Potency entry in assay [13], in assay [5] and in [14] was “inactive” throughout. Further, the molecule was called inactive in [2]. In addition, the max response in assay [16] came out at 4.88%. The activity change % (negative = inhibition) in [10] was -0.0299% (inactive).

Turning to `CC(C)OCC1CO1` (configuration not stated), the Potency in [1] and in assay [12] was > 92 µM (inactive) throughout. The Potency entry in [13], in assay [3], in assay [4], in assay [8], in assay [17] and in [11] was “inactive” throughout. In addition, the activation in [15] was -3.64% (inactive). In addition, the max response in assay [16] amounted to 3.66%. Besides, the activity change % (negative = inhibition) in assay [10] is 8.25% (inactive).

Regarding `Cc1ccc(S(N)(=O)=O)cc1`, in assay [1], the Potency is > 92 µM (inactive). The Potency result in assay [18], in assay [19], in assay [3], in assay [4], in [5] and in assay [6] was “inactive” throughout. The Potency result in assay [14], in assay [7], in assay [8], in assay [9], in assay [17] and in assay [11] was “inactive” in each case. Further, in assay [2], the result was inactive. The max response in assay [16] is 10.9% and 2.08%.

For `C=CC1CO1` (configuration not stated), the Potency in assay [1] and in assay [12] was > 92 µM (inactive) in each case. Besides, the Potency result in assay [13], in [3], in [5], in assay [14], in assay [7] and in assay [9] was “inactive” in each case. The Potency entry in [17] and in [11] was “inactive” throughout. In addition, in assay [2], the result was inactive.

On to `O=C(OCc1ccccc1)c1ccccc1O`, for which, in assay [1], the Potency is > 92 µM (inactive). Moreover, the Potency result in assay [18], in assay [13], in [4], in assay [5], in [6] and in assay [14] was “inactive” each time. Moreover, the Potency result in [7] and in assay [9] was “inactive” each time. In addition, the molecule was classed as inactive in [2]. In addition, the max response in [16] is 2.34% and -10.8%. In addition, the activity change % (negative = inhibition) in assay [10] is -8.64% (inactive).

With `c1ccc(CSCc2ccccc2)cc1`, the Potency in assay [1] was > 92 µM (inactive). Besides, the Potency result in [18], in assay [13], in assay [3], in assay [5], in [6] and in assay [14] was “inactive” in each case. For the same molecule, the Potency result in assay [7], in assay [9] and in assay [17] was “inactive” in each case. The activation in assay [15] is -4.65% (inactive). The max response in assay [16] was found to be 13.7%. Also, the activity change % (negative = inhibition) in assay [10] is -5.66% (inactive).

The values are drawn from PubChem BioAssay (NCATS).
